HEK293 tox – cytotoxicity counter-screen for GLP-1 receptor inverse agonists | HEK293 cAMP-luciferase reporter cells, luminescence, 24 h | Potency, µM (doses to about 38.3 µM), most hits filed as inhibitors | actives 0.13% (n = 410,000);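 also: loss of luciferase light is scored as toxicity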
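Here, cytotoxicity is scored as loss of luminescence. The MLSMR collection was tested on cells seeded in medium containing 10% Nu serum, with a 24 hr compound exposure preceded by 12 hours of culture.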
DRD3 antagonist – blocks the human D3 dopamine receptor. actives 2.5% (n = 360,000). D3R cells, DiscoveRx beta-arrestin luminescence, antagonist mode; stronger effect = lower value. max response, negative = inhibition, %; in the data active = max response below about -50%; inconclusive = no clear call, values can overlap the other calls
Target sequence (P35462 whole entry, looked up): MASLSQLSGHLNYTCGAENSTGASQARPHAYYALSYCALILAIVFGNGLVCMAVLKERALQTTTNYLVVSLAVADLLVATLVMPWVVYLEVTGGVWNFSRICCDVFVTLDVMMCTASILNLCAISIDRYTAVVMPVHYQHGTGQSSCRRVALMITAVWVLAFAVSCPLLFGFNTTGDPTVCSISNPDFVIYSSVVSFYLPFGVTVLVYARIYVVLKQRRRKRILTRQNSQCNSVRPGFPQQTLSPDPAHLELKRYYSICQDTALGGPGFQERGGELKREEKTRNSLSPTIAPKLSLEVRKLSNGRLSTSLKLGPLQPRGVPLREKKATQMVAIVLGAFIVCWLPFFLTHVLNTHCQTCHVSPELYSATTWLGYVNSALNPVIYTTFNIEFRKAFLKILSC
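Cells plated overnight at 1500 cells/well, then exposed to library compounds with dopamine controls for 90 minutes at 37 degrees C. DiscoveRx reagent added for 30–60 minutes at room temperature; luminescence read, quantitative HTS format.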
GLP-1R inv ag – GLP-1 receptor (human) inverse agonism. P43220. HEK293 GLP-1R CRE-luciferase, luminescence, 24 h; GLP-1R form is constitutively active. Potency, µM (top dose mostly 38.3 µM), hits mostly inhibitors. actives 1.6% (n = 410,000). AID 624417; also: nearly all actives have a fitted effect of over 55% in size
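Stable HEK293 clone (constitutively active GLP-1R + cAMP-response luciferase); 200 cells/uL plated, 12 h pre-culture, compound 24 hr, 37 deg C/5% CO2; detection reagent 12 min RT; luminescence.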
D3 ag – agonists of human D3 dopamine receptor; P35462; D3R DiscoveRx beta-arrestin cells, luminescence, 90 min; max activation, %; actives 0.58% (n = 410,000); AID 652048; in the data active = max activation above about 30%
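Agonist mode: compounds and dopamine controls were applied to plated cells for 90 min at 37 degrees C after an overnight attachment at 1500 cells/well. Luminescent read-out followed 30 - 60 minutes at room temperature with DiscoveRx detection reagent.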
ClpP mod – qHTS Assay for Activators of ClpP | ATP-dependent Clp protease proteolytic subunit (Bacillus subtilis (strain 168)), P80244 | purified B. subtilis ClpP, FRET peptide cleavage, 20 min | Potency, µM (doses to about 57.5 µM) | actives 1.9% (n = 340,000) | AID 651965, 2013; active = well fitted falling curve with a large enough effect; inconclusive = small, poorly fitted or top-dose-only effect; inactive = no such curve, though single readings can be large or run the other way; also: the source files actives as falling curves though it sought activators and does not explain the sign; nearly all actives have a fitted effect of over 65% in size
Target sequence (P80244 whole entry, looked up): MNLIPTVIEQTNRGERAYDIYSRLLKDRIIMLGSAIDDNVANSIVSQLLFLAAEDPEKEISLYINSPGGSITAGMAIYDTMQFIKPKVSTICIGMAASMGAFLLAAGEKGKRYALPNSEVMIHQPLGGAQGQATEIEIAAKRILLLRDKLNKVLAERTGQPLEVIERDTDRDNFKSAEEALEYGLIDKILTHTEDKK
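Purified B. subtilis ClpP, 10 microg/mL final in Tris/HCl pH8 with KCl, BSA, glycerol and Tween-20, cleaved an Abz/nitrotyrosine-quenched decapeptide. Fluorescence (ex 320, em 430) was read at 0 and 20 min at room temperature. Delta was normalized to 5.8 microM ADEP and DMSO/no-enzyme controls.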
GLP1R ag – activates the human GLP-1 receptor; actives 0.007% (n = 380,000); Potency, µM (top dose mostly 45.6 µM), usual class: activators; HEK293 GLP-1R CRE-luciferase, luminescence, 4-6 h; cells express a hypersensitive GLP-1R form; P43220
Large screens that a line does not name were inactive. Hits are enriched below; roughly 5.7% of the tested compounds scored in any of these assays. Unless noted, calls follow the shape of the dose curve; as a rule, active = well fitted curve in the direction sought with a large enough effect; inconclusive = small, poorly fitted or top-dose-only effect, or another doubt; inactive = no such curve, though single readings can be large; an effect the other way counts as inactive or inconclusive.

COc1ccc(Cl)cc1NC(=S)NCCC(c1ccccc1)c1ccccc1	DRD3 antagonist -64.6, GLP-1R inv ag inconclusive
CCc1ccccc1Nc1ccc(C(=O)O)cc1N	ClpP mod 28µM
CC1CCN(CCc2nc3cc(NS(=O)(=O)c4ccccc4)ccc3n2C)CC1	DRD3 antagonist -75
O=C(CCN1C(=O)C2C3C=CC(C3)C2C1=O)N1CCN(c2ccccc2F)CC1 (configuration not stated)	none
CCOC(=O)[C@]12CCCC=C1N(Cc1ccc3c(c1)OCO3)C(=O)[C@H](CC(=O)NCc1ccc(C)o1)C2	none
Brc1ccc(CN2CCN(Cc3c[nH]c4ccccc34)CC2)cc1	DRD3 antagonist -64.1, GLP-1R inv ag inconclusive
CCCCCC(=O)N1C[C@H](O)[C@@H](n2cc(-c3ccc(F)cc3)nn2)C[C@@H]1c1ccc(OC)cc1	GLP-1R inv ag 11.2µM
Oc1ccc(C[C@H]2CN([C@@H](Cc3cccc(O)c3)CN3CCC[C@@H]3CN3C(=S)NC[C@@H]3Cc3ccccc3)C(=S)N2CC2CCCCC2)cc1	HEK293 tox inconclusive, DRD3 antagonist inconclusive, GLP-1R inv ag inconclusive
Cc1cccc(Nc2nnc(-c3ccc(C)c(S(=O)(=O)N4CCOCC4)c3)c3ccccc23)c1	none (no result: DRD3 antagonist, GLP1R ag)
Cc1ccc(C(=O)n2nc(C)c(S(=O)(=O)N3CCCCCC3)c2C)cc1C	none (no result: DRD3 antagonist)
CCOc1ccc(-c2oc3ccccc3c(=O)c2O)cc1OCC	ClpP mod 32µM (no result: DRD3 antagonist, GLP1R ag)
COc1ccccc1-c1noc(CCC(=O)N2CCN(c3cc(C)ccc3C)CC2)n1	GLP-1R inv ag inconclusive, D3 ag 49
COc1ccccc1C(c1nnnn1CCc1ccccc1)N1CCCCCC1 (configuration not stated)	GLP-1R inv ag 11µM
Cc1ccc(OCCNC(=O)[C@H]2O[C@@H](n3cnc4c(N)ncnc43)[C@H](O)[C@@H]2O)cc1C	none
CCCCN(CCCNC(=O)c1cc(Nc2ccc(OC)c(OC)c2)nc2ccccc12)Cc1ccccc1	GLP-1R inv ag inconclusive (no result: DRD3 antagonist, GLP1R ag)
CC(Oc1ccccc1)C(=O)N1CCN=C1SCc1ccccc1F (configuration not stated)	GLP-1R inv ag 3.98µM (no result: ClpP mod)
Cc1cccc(OCCn2c(SCC(=O)O)nc3ccccc32)c1	none (no result: DRD3 antagonist)
Cn1c(SCC(=O)Nc2nc3ccccc3s2)ncc(C(=O)Nc2ccccc2)c1=O	ClpP mod inconclusive (no result: DRD3 antagonist, GLP1R ag)
Cc1ccc(Nc2nc(N)nc(CCl)n2)c(C)c1	GLP-1R inv ag 4.5µM
CC(C)SC1=NC(C)(C)C=C(/C=C/c2ccc(Cl)cc2Cl)N1	GLP-1R inv ag inconclusive
CC(=O)N1CCc2cc(CNC(=O)Nc3ccc(Br)c(C)c3)ccc21	none (no result: DRD3 antagonist, GLP1R ag)
CCOC(=O)Cc1ccc(NC(=O)N2CCc3c(sc4c3CCCC4)C2c2ccc(F)cc2)cc1 (configuration not stated)	GLP-1R inv ag 3.98µM (no result: DRD3 antagonist, GLP1R ag)
CC(C)N(Cc1ccccc1)C(=O)CN1C(=O)COc2ccc(S(=O)(=O)N3CCCCCC3)cc21	GLP-1R inv ag 7.94µM
COc1ccc(-c2cc3ccc(O)c(CN4CCN(C)CC4)c3oc2=O)cc1OC	none (no result: DRD3 antagonist, GLP1R ag)
COc1ccccc1CNC(=O)c1ccccc1N	ClpP mod 10µM
NS(=O)(=O)c1ccc(CNC(=O)C2(c3ccc(Cl)cc3)CC2)cc1	none
COc1cc(-c2nc(C(=O)NC3CCCCC3)cc3c2[nH]c2ccccc23)cc(OC)c1OC	GLP-1R inv ag inconclusive
Cc1ccc(NC(=O)C2SC(=Nc3ccccc3)C(C(=O)Nc3ccc(Cl)cc3)=C2N)cc1 (configuration not stated)	GLP-1R inv ag inconclusive (no result: ClpP mod)
COc1ccc(Cl)cc1NC(=O)NCCn1c(=O)oc2ccc(C)cc21	GLP-1R inv ag inconclusive (no result: DRD3 antagonist, GLP1R ag)
Cc1cc(OCC(=O)NC2CCN(Cc3ccccc3)CC2)c2c(C)c(C)c(=O)oc2c1	DRD3 antagonist -82, ClpP mod inconclusive
Cc1ccc2nc(-c3ccc(NC(=O)CN4CCN(C(=O)c5ccco5)CC4)cc3)sc2c1	GLP-1R inv ag inconclusive, D3 ag 35.7, ClpP mod inconclusive
COc1ccc(-c2nc(C)c(CCNC(=O)C(=O)Nc3ccccc3C#N)s2)cc1OC	none (no result: DRD3 antagonist)
CCOC(=O)c1c[nH]c(=S)n(-c2ccccc2)c1=O	D3 ag 30
CCOC(=O)c1ccc(N2C(=O)c3n[nH]c(-c4ccco4)c3C2c2ccc(C)cc2)cc1 (configuration not stated)	HEK293 tox inconclusive, GLP-1R inv ag inconclusive (no result: DRD3 antagonist)
COCCNc1nc(Oc2cccc3ccccc23)c2sccc2n1	D3 ag 54, ClpP mod inconclusive
O=C(Cn1c(-c2cncs2)nc2ccccc21)NCc1ccccc1	DRD3 antagonist -83.6
CO[C@@H]1[C@@H](O[C@@H]2O[C@H](C)[C@@H](O[C@H]3C[C@@](C)(O)[C@@H](O)[C@H](C)O3)[C@H](N(C)C)[C@H]2O)[C@@H](CC=O)C[C@@H](C)[C@@H](O[C@@H]2CC[C@H](N(C)C)[C@@H](C)O2)/C=C/C=C/C[C@@H](C)OC(=O)C[C@H]1OC(C)=O	none (no result: HEK293 tox, DRD3 antagonist, GLP-1R inv ag, ClpP mod, GLP1R ag)
Cn1c(NCC2CCCCC2)nc2cc(-c3ccsc3)sc2c1=O	DRD3 antagonist -51, ClpP mod inconclusive
CCN(CC)c1nn2c(=O)c(C(=O)NCc3ccccc3Br)cnc2s1	ClpP mod inconclusive (no result: DRD3 antagonist, GLP1R ag)
CC1(C(=O)NCc2cccc(C(F)(F)F)c2)CCN1CCc1ccccc1 (configuration not stated)	GLP-1R inv ag inconclusive
Cc1cccc(NC(=O)c2cccc(N3CCCS3(=O)=O)c2)c1	none (no result: DRD3 antagonist, GLP1R ag)
COC(=O)C[C@@H]1C=C[C@H](NC(=O)Cc2ccccn2)[C@@H](CO)O1	D3 ag 30 (no result: GLP1R ag)
O=C(COCc1cc(-c2cccs2)on1)NCc1ccc(Cl)cc1	none (no result: DRD3 antagonist, GLP1R ag)
Cc1ccc(C)c(Cn2nnc(C(=O)NCc3ccc(Cl)cc3Cl)c2N)c1	none (no result: DRD3 antagonist, GLP1R ag)
Cc1cccc(NC(=O)CN(CC2CCCO2)C(=O)c2ccc(S(C)(=O)=O)cc2)c1C (configuration not stated)	ClpP mod 25µM
CC1C/C(=C/c2ccccn2)C(=O)/C(=C/c2ccccn2)C1 (configuration not stated)	HEK293 tox 4.5µM, DRD3 antagonist -60 (no result: ClpP mod)
NCCCC[C@H]1CNC(=O)C(=O)N1CCCCC1CCCCC1	none
CN(C)CCNc1nc(-c2ccco2)c2c(c1C#N)CC(C)(C)OC2	ClpP mod inconclusive
C=C1SC(Nc2c(C)cccc2C)=NC12CCCCC2	GLP-1R inv ag inconclusive (no result: ClpP mod)
CCOC(=O)CSc1nc(-c2ccncc2)ccc1C#N	ClpP mod inconclusive
CCOc1cc2[nH]c(=O)n(CCCCC(=O)N3CCN(c4cccc(Cl)c4)CC3)c(=O)c2cc1OCC	none (no result: DRD3 antagonist, GLP1R ag)
O=C(Cc1c(F)cccc1Cl)NC1CCN(Cc2ccccc2)CC1	DRD3 antagonist inconclusive
Cc1cc(Cl)ccc1C1=CC(=O)C[C@H](c2ccc(F)cc2)C1	GLP-1R inv ag 11µM
Cc1ccnc2cc(Cl)c(Cl)cc12	none (no result: HEK293 tox, DRD3 antagonist, GLP-1R inv ag, D3 ag, GLP1R ag)

Compound activity: PubChem, National Center for Advancing Translational Sciences (NCATS)
